Assay outcomes deposited in PubChem BioAssay by National Center for Advancing Translational Sciences (NCATS).
Hits are enriched below; roughly 3.1% of the tested compounds scored in any of these assays.
S-ASM inh: Inhibitors of Secretory Acid Sphingomyelinase (S-ASM): qHTS. Sphingomyelin phosphodiesterase (Homo sapiens), P17405. placental ASM, HMU-PC fluorogenic substrate, 60 min. Potency, µM (top dose mostly 57.5 µM), without a hit: at the top dose activity change, negative = inhibition, usual class: inhibitors. hit rate 0.006% among 340,000. AID 504937, 2011
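Steps: dispense placental human ASM, pin compound, wait 10 min at room temperature, add HMU-PC0 substrate at 9 uM final, incubate 60 min at 37 °C, add stop solution raising pH to 10, read fluorescence.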
VDR inh: Inhibitors of the vitamin D receptor (VDR): qHTS. VDR-SRC2-3 peptide fluorescence polarization, 2 h. Potency, µM, without a hit: max response, negative = inhibition, hits mostly inhibitors. hit rate 0.93% among 400,000. AID 504847, 2011; note: % is set by controls: 0 for no effect and ±100 for the full control effect
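The screen uses fluorescence polarization to detect compounds that interfere with recruitment of the SRC2-3 coactivator peptide to VDR; plates are read after 2 h at room temperature.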
Tb PFK block: qHTS Assay to Find Inhibitors of T. brucei phosphofructokinase; ATP-dependent 6-phosphofructokinase (Trypanosoma brucei brucei), O15648; T. brucei PFK, ADP-Glo luminescence; Potency, µM (top dose mostly 57.5 µM), inactives show at the top dose activity, negative = inhibition, hits mostly inhibitors; hit rate 0.17% among 330,000;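 note: 0% = uninhibited 1x PFK enzyme wells and -100% = no-enzyme wells; nearly all actives have a fitted effect of over 60% in size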
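PFK 1.25 nM, F6P 0.5 mM, ATP 0.1 mM, 0.1 M TEA pH 8.0, 5 mM MgCl2, 0.01% Tween20, 0.1% BSA; 45 min RT. ADP-Glo readout. qHTS titration up to 57 uM; curves fitted, compounds curve-classed.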
Pin1 inh: qHTS Assay to Find Inhibitors of Pin1; Peptidyl-prolyl cis-trans isomerase NIMA-interacting 1 (Homo sapiens), Q13526; Pin1 FP peptide displacement, HiFluor488, 10 min; Potency, µM (titrated, usually from 115 µM), inactives show at the top dose activity, negative = inhibition, hits mostly inhibitors; hit rate 0.009% among 390,000; AID 504891, 2011; active = well fitted inhibition curve with a large enough effect in the polarisation, with a control signal flat, not every such curve was filed as active; inconclusive = small, poorly fitted or top-dose-only effect, or effect the other way, or a change in a side signal; inactive = no such curve, though single readings can be large or run the other way; the % refers to the polarisation; note: % is set by controls: 0 for no effect and ±100 for the full control effect
TDP1 inh: qHTS Assay for Inhibitors of Tyrosyl-DNA Phosphodiesterase (TDP1); Potency, µM (series often up to 130 µM), for inactives: at the top dose activity change, negative = inhibition, hits mostly inhibitors; hit rate 0.28% among 350,000; AID 485290, 2010; recombinant TDP1, AlphaScreen DNA substrate cleavage; note: % is set by controls: 0 for no effect and ±100 for the full control effect; nearly all actives have a fitted effect of over 40% in size
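Steps: enzyme plus compound, 15 min RT; add biotin/phosphotyrosine-FITC oligonucleotide (15 nM final), react 5 min; add donor/acceptor beads (10 ug/ml final), 10 min; read AlphaScreen. Tdp1 at 1 nM final.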
PLK1 PBD inh: qHTS for Inhibitors of PLK1-PDB (polo-like kinase 1 - polo-box domain): Primary Screen. Plk1 PBD binding of FITC phosphopeptide, fluorescence polarization. AID 720504, 2013. Potency, µM, without a hit: max response, negative = inhibition, usual class: inhibitors. Serine/threonine-protein kinase PLK1 (Homo sapiens), P53350. hit rate 2.8% among 360,000; note: series mostly up to about 57 µM; % is set by controls: 0 for no effect and ±100 for the full control effect; nearly all actives have a fitted effect of over 65% in size
Target sequence (P53350 whole entry, looked up, the tested form may be a part): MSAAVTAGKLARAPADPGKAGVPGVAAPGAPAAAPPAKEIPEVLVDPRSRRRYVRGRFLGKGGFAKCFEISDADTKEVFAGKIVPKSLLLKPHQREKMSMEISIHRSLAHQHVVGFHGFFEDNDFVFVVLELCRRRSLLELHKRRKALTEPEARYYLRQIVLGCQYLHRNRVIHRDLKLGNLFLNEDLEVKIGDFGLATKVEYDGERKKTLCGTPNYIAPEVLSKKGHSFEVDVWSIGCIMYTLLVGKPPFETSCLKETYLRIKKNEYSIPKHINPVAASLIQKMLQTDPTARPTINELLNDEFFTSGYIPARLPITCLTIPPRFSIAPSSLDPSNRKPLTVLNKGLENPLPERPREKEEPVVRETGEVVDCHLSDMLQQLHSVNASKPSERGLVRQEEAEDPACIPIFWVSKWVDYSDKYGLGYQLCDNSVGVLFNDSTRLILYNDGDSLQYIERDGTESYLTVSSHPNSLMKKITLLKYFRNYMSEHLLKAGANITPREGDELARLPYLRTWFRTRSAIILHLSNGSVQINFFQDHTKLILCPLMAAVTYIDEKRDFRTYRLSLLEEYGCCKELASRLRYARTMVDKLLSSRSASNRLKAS
An asterisk follows results filed as active; [ ] = dose if it differs, or a comment. Unless noted, calls come from the whole dose curve; as a rule, active = well fitted curve in the direction sought with a large enough effect; inconclusive = small, poorly fitted or top-dose-only effect, or another doubt; inactive = no such curve, though single readings can be large; an effect the other way counts as inactive or inconclusive. Potency is the fitted concentration of half-maximal effect.

Screening Cc1cc(C)nc(/N=C2\NC(=O)CC(C(=O)O)N2c2ccc(C)c(C)c2)n1 (stereo not drawn) returned S-ASM inh 7%, VDR inh 50µM*, Tb PFK block 5%, Pin1 inh 3%, TDP1 inh 2% and PLK1 PBD inh 24µM*.
O=[N+]([O-])c1ccccc1SN(Cc1ccccc1)c1ccccn1 was read as S-ASM inh -7%, VDR inh -8%, Tb PFK block inconclusive, Pin1 inh -6%, TDP1 inh 11% and PLK1 PBD inh 12µM*.
Screening O=S(=O)(c1ccc(NC(=S)NC2CCCC2)cc1)N1CCCC1 returned S-ASM inh -6%, VDR inh inconclusive, Tb PFK block -7%, Pin1 inh 2%, TDP1 inh 4% and PLK1 PBD inh 15µM*.
`CN(C)c1ccc(-c2cc(-n3ccnc3)ncn2)cc1` gave VDR inh 50µM* and TDP1 inh inconclusive.
For COc1ccc2c(Cl)c(-c3nnc(SCC(N)=O)n3C)sc2c1 the results were S-ASM inh -11%, VDR inh 13%, Tb PFK block 4%, Pin1 inh 4%, TDP1 inh 3% and PLK1 PBD inh 1%.
`CC(C)CC1=C/C(=C/c2ccc(-c3ccccc3)o2)C(=O)O1` gave S-ASM inh 204%, VDR inh inconclusive, Tb PFK block 4%, Pin1 inh inconclusive, TDP1 inh 5% and PLK1 PBD inh 11µM*.
For COC(=O)c1c(NC(=O)c2cc3nc(-c4ccc(Br)cc4)cc(C(F)(F)F)n3n2)sc2c1CCCC2 the results were VDR inh -2%, Pin1 inh -7% and TDP1 inh -1%.
COc1cc([N+](=O)[O-])cc(/C=C2/SC(=S)N(Cc3ccccc3)C2=O)c1O was read as S-ASM inh -10%, VDR inh inconclusive, Tb PFK block -11%, Pin1 inh 5% and PLK1 PBD inh 30µM*.
`COc1ccc(C(C#N)=C2C=C(Cl)C(=NO)C=C2Cl)cc1` gave PLK1 PBD inh 21µM*.
Screening COc1ccccc1Nc1nn2c(=O)c3ccc(C(=O)NCCc4ccccc4)cc3nc2s1 returned VDR inh 10%, Pin1 inh 22% and TDP1 inh 3%.
`CCCC1(c2ccccc2)NC(=O)N(CC(=O)NCc2ccc(C)cc2)C1=O` (stereo not drawn) gave S-ASM inh 0%, VDR inh 4%, Tb PFK block 0%, Pin1 inh 7% and PLK1 PBD inh -6%.
O=C1C=C(O)c2ccccc2C1=O was read as VDR inh 8.9µM* and TDP1 inh 4%.
`CC(C)NC(=O)COC(=O)CNC(=O)c1cc(Cl)cc([N+](=O)[O-])c1` gave S-ASM inh 3%, VDR inh -22%, Tb PFK block -1%, Pin1 inh -1%, TDP1 inh 3% and PLK1 PBD inh 30µM*.
Screening Cc1cc(C)cc(NS(=O)(=O)c2ccc3[nH]cc(C(=O)N4CCCCCC4)c(=O)c3c2)c1 returned VDR inh -15%, Pin1 inh 5% and TDP1 inh -2%.
`Cc1cccc(OC2=NS(=O)(=O)c3ccccc32)c1` gave Pin1 inh 2%[163 µM] and TDP1 inh 2%.
COC[C@H]1OC=C[C@@H](OC)[C@@H]1OC was read as VDR inh 3% and TDP1 inh 2%.
Screening Cc1cccn2c(=O)c(/C=C(\C#N)C(=O)NC3CCS(=O)(=O)C3)c(Oc3ccccc3Cl)nc12 (stereo not drawn) returned S-ASM inh inactive, VDR inh 18µM*, Tb PFK block -5%, Pin1 inh 6%, TDP1 inh 5% and PLK1 PBD inh -28%.
Cc1cccc(NC(=O)c2nc(S(C)(=O)=O)ncc2Cl)c1 was read as VDR inh inconclusive, Pin1 inh 70% and TDP1 inh 3%.
Screening Fc1ccc(Nc2nc(SCc3ccccc3F)nc3ccccc23)cc1 returned VDR inh 10%, Pin1 inh 9% and TDP1 inh 4%.
Screening Oc1c(Cl)ccc(Cl)c1Cl returned TDP1 inh 1%.
Screening O=C(CCCOc1ccc(Cl)cc1Cl)n1nnc2ccccc21 returned S-ASM inh -7%, VDR inh 71µM*, Tb PFK block -2%, Pin1 inh 0%, TDP1 inh 5% and PLK1 PBD inh 8.4µM*.
Screening COc1ccc(NC(=O)COC(=O)c2cc3c(s2)CCC3)cc1 returned S-ASM inh 12%, VDR inh 21%, Tb PFK block inconclusive, Pin1 inh 0%, TDP1 inh 14µM* and PLK1 PBD inh -20%.
For Cc1ccc2c(c1C)-c1c(ccc(C)c1C)C(=O)C2=O the results were S-ASM inh -10%, VDR inh inconclusive, Pin1 inh -7% and PLK1 PBD inh 19µM*.
For O=C(Cn1cnc(S(=O)(=O)N2CCCC2)c1)Nc1ccccc1 the results were S-ASM inh 0%, VDR inh -24%, Tb PFK block -10%, Pin1 inh 4%, TDP1 inh 2% and PLK1 PBD inh -18%.
For Cc1ccc(NC(=O)CN2C(=O)S/C(=C\c3cc(C)n(-c4ccc(C(=O)O)cc4)c3C)C2=O)cc1 the results were S-ASM inh 19%, VDR inh -8%, Tb PFK block -3%, Pin1 inh inconclusive, TDP1 inh -10% and PLK1 PBD inh 27µM*.
For Cc1[nH]c(=O)[nH]c(=O)c1S(=O)(=O)N1CCC(C(=O)NC(C)c2ccccc2)CC1 (stereo not drawn) the results were S-ASM inh 0%, VDR inh -17%, Tb PFK block 8%, Pin1 inh 4%, TDP1 inh 5% and PLK1 PBD inh 34µM*.
Cc1ccc(NC(=O)CSc2nc3ccccc3c3nc(CCc4c(C)n[nH]c4C)nn23)cc1F was read as S-ASM inh -4%, VDR inh -8%, Tb PFK block -4%, Pin1 inh inconclusive, TDP1 inh 79µM* and PLK1 PBD inh -5%.
